The nature of experiment [1]: APR_HepG2_P-H2AX_72hr: Apredica 72-hour HepG2 Assay for H2AX Phosphorylation (AID 2282916).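 Note: phospho-histone H2A.x immunostain intensity per cell marking DNA damage.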 The conditions noted are these: imaging, actives raise or lower the signal. An outline of the steps:
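Following 72 hr treatment with 0.39–200 uM compound, HepG2 cells were formaldehyde-fixed, permeabilized and stained for phospho-H2A.x; signal was measured by high-content imaging and fitted bidirectionally against DMSO controls.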

Experiment [2] is described as follows: APR_HepG2_MitoMembPot_72hr: Apredica 72-hour HepG2 Assay for Mitochondrial Membrane Potential (AID 2282917). The conditions noted are these: imaging, actives raise or lower the signal. In outline:
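Membrane potential read by MitoTracker Red CMXRos (250 nM, 30 min, pre-fixation) fluorescence imaging of HepG2 after 72 hr exposure. Ten concentrations, 0.39–200 uM, duplicate wells, 0.5% DMSO; fitted in both directions against DMSO baseline.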

The nature of experiment [3]: APR_HepG2_MitoticArrest_72hr: Apredica 72-hour HepG2 Assay for Mitotic Arrest (AID 2282918). The conditions noted are these: high-content imaging, actives raise or lower the signal. In outline:
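Read-out is phospho-histone H3 immunofluorescence with Hoechst nuclear segmentation, imaged at 20x. Human HepG2 liver cells received ten concentrations (0.39–200 uM, final DMSO 0.5% v/v) for 72 hr before fixation. Gain or loss of signal was fitted relative to DMSO.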

A short description of experiment [4]: APR_HepG2_MicrotubuleCSK_72hr: Apredica 72-hour HepG2 Assay for Microtubule CSK Stabilty (AID 2282919). The following applies: HepG2 microtubule cytoskeleton, high-content imaging, actives raise or lower the signal. An outline of the steps: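 Read-out is tubulin fluorescence intensity from high-content imaging of HepG2 cells, with nuclei identified by Hoechst 33342. Treatment lasts 72 h at 0.39–200 uM, and curves are fitted bidirectionally against the DMSO negative control.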

A short description of experiment [5]: APR_HepG2_StressKinase_72hr: Apredica 72-hour HepG2 Assay for Stress Kinase (AID 2282921). The conditions noted are these: HepG2 stress kinase (phospho-c-Jun) imaging, actives raise or lower the signal. An outline of the steps:
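Fluorescence intensity of Cy3-tagged anti-phospho-c-Jun antibody, quantified per cell from Hoechst-defined nuclei across six images per well, served as the read-out following 72 h exposure (0.39–200 uM, 0.5% v/v DMSO).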

A short description of experiment [6]: APR_HepG2_StressKinase_24hr: Apredica 24-hour HepG2 Assay for Stress Kinase (AID 2282922). The conditions noted are these: HepG2 stress kinase (phospho-c-Jun) imaging, actives raise or lower the signal. An outline of the steps:
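HepG2, 24 hr dosing, 0.39–200 uM in duplicate, 0.5% DMSO; formaldehyde fix (3.7%), 0.5% Triton X-100; anti-phospho-c-Jun + Cy3 secondary, Hoechst counterstain; ArrayScan imaging; bidirectional curve fit vs DMSO baseline.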

Experiment [7] is described as follows: APR_HepG2_p53Act_72hr: Apredica 72-hour HepG2 Assay for p53 Activation (AID 2282923).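 Note: average cellular p53 protein immunofluorescence intensity in HepG2 cells.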 The conditions noted are these: high-content imaging, actives raise or lower the signal. An outline of the steps:
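HepG2 monolayers receive test compounds in duplicate at ten concentrations (0.39 through 200 uM) for 72 hr. They are then formaldehyde-fixed, antibody-labelled for p53, Hoechst-stained and imaged, with activity fitted bidirectionally versus DMSO.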

Experiment [8] in a line: APR_HepG2_MitoMass_72hr: Apredica 72-hour HepG2 Assay for Mitochondrial Mass (AID 2282924).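 Note: MitoTracker Red CMXRos stain intensity per cell imaged as mitochondrial mass.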 The following applies: high-content imaging, actives raise or lower the signal. In outline:
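HepG2, 72 hr cmpd, 10 conc 0.39–200 uM in dup, DMSO 0.5% v/v. MitoTracker Red CMXRos 250 nM 30 min pre-fix; formaldehyde 3.7% fix 30 min RT. HCS imaging, gain/loss fit vs DMSO.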

Experiment [9] can be described thus: APR_HepG2_NuclearSize_72hr: Apredica 72-hour HepG2 Assay for Nuclear Size (AID 2282925). The conditions noted are these: high-content imaging, actives raise or lower the signal. An outline of the steps:
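HepG2; cpd 0.39–200 uM, 10 conc, duplicate; 72 h; DMSO 0.5% v/v; fix 3.7% formaldehyde 30 min RT; Triton permeabilization; Hoechst 2 ug/mL; HCS imaging 20x; nuclear diameter; gain/loss fit vs DMSO.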

The nature of experiment [10]: ATG_CRE_CIS: Attagene CIS-FACTORIAL HepG2 Assay for human cAMP Responsive Element (CRE) binding protein 3 (AID 2282926). The conditions noted are these: HepG2 CRE cis-reporter, Attagene multiplexed mRNA; actives raise or lower the signal. An outline of the steps:
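Human liver HepG2, transient MRTU transfection, 24 h compound exposure. Total RNA → oligo(dT) RT → PCR → 6-FAM primer extension → HpaI cut → CE. Activity called both directions vs DMSO.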

Experiment [11] deals with CCAAT/enhancer-binding protein beta (Homo sapiens) (UniProt P17676). Description: ATG_C_EBP_CIS: Attagene CIS-FACTORIAL HepG2 Assay for human CCAAT/Enhancer Binding Protein (C/EBP) beta (AID 2282927). The conditions noted are these: HepG2 Attagene cis-factorial transcription factor reporter; actives raise or lower the signal. An outline of the steps: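 Endogenous C/EBPb-driven reporter transcripts measured in transfected human HepG2 cells at 24 h via RT-PCR and capillary electrophoresis of labelled fragments. Activity fitted in both directions relative to DMSO baseline.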

A short description of experiment [12]: ATG_CMV_CIS: Attagene CIS-FACTORIAL HepG2 Assay for human CMV (Internal Marker) (AID 2282928).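 Note: endpoint acts as a background internal control marker rather than a target.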 The conditions noted are these: HepG2 CMV promoter reporter, transcription factor profiling; actives raise or lower the signal. In outline: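 Endogenous transcription factor activity read in HepG2 via transfected cis-promoter reporter units. After 24 h dosing, reporter mRNA measured by RT-PCR/capillary electrophoresis; gain or loss of signal fit relative to DMSO.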

Experiment [13] is described as follows: ATG_DR4_LXR_CIS: Attagene CIS-FACTORIAL HepG2 Assay for human Liver X Receptor (LXR), DR4 submotif (AID 2282929). The conditions noted are these: HepG2 Attagene DR4 cis-reporter, mRNA transcription; actives raise or lower the signal. An outline of the steps: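 HepG2, transient MRTU transfection, cis-element (DR4) promoter; 24 h compound exposure; total RNA → oligo(dT) RT → PCR → 6-FAM primer extension → HpaI cut → CE. Gain/loss vs DMSO, bidirectional fit.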

Experiment [14] deals with Aryl hydrocarbon receptor (Homo sapiens) (UniProt P35869). Description: ATG_Ahr_CIS: Attagene CIS-FACTORIAL HepG2 Assay for human Aryl Hydrocarbon Receptor (Ahr) (AID 2282930). The conditions noted are these: HepG2 AhR cis-factorial reporter transcription; actives raise or lower the signal. An outline of the steps: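 Reporter mRNA levels, quantified by RT-PCR and fluorescent capillary electrophoresis, reflect endogenous AhR transcriptional activity in HepG2 cells carrying transfected cis-promoter reporter constructs. Readout at 24 h post-dose; gain or loss fitted against DMSO baseline.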

A short description of experiment [15]: ATG_AP_1_CIS: Attagene CIS-FACTORIAL HepG2 Assay for human Activator Protein 1 (AP-1) (AID 2282931). The conditions noted are these: HepG2 Attagene cis-factorial AP-1 reporter mRNA; actives raise or lower the signal. In outline: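 Transient MRTU transfection of HepG2 → 24 h chemical treatment → RNA isolation, RT-PCR, 6-FAM labelling, HpaI digest → capillary electrophoresis. Fit: bidirectional, DMSO negative control.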

Experiment [16] can be described thus: ATG_AP_2_CIS: Attagene CIS-FACTORIAL HepG2 Assay for human Activator Protein 2 (AP-2) (AID 2282932). The following applies: HepG2 AP-2 cis-reporter, Attagene transcription factor profiling; actives raise or lower the signal. An outline of the steps:
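Step one: transient transfection of HepG2 with reporter transcription units. Step two: 24 h chemical exposure. Step three: RNA extraction, RT-PCR, labelled fragment analysis by capillary electrophoresis; DMSO serves as baseline.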

Experiment [17] can be described thus: ATG_BRE_CIS: Attagene CIS-FACTORIAL HepG2 Assay for human Bone Morphogenetic Protein (BMP) Response Element (BRE) (AID 2282933). The following applies: HepG2 BMP response element reporter, Attagene transcription factor profiling; actives raise or lower the signal. In outline:
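Endogenous transcription factor activity at a BMP response element was monitored in transfected HepG2 cells 24 h after dosing. Fluorescent RT-PCR products were resolved by capillary electrophoresis, and activity was fitted in both directions versus DMSO.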

The target of experiment [18] is Retinoic acid receptor alpha (Homo sapiens) (UniProt P10276). Description: ATG_DR5_RAR_CIS: Attagene CIS-FACTORIAL HepG2 Assay for human Retinoic Acid Receptor Alpha (RARE), DR5 submotif (AID 2282934). The conditions noted are these: HepG2 Attagene cis-factorial RARE DR5 reporter, mRNA; actives raise or lower the signal. An outline of the steps: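 Reporter transcripts from a DR5-regulated unit, measured via RT-PCR plus capillary electrophoresis, reflect endogenous RAR activity in transiently transfected human HepG2 liver cells. Exposure lasted 24 h; gain or loss of signal scored against DMSO.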

In experiment [19] the target is Transcription factor E2F1 (Homo sapiens) (UniProt Q01094). Description: ATG_E2F_CIS: Attagene CIS-FACTORIAL HepG2 Assay for human E2F Transcription Factor 1 (AID 2282935). The following applies: HepG2 Attagene cis-reporter, E2F reporter RNA transcripts; actives raise or lower the signal. An outline of the steps:
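Total RNA from 24 h-treated, reporter-transfected HepG2 cells undergoes DNase I treatment, oligo(dT) reverse transcription, PCR and 6-FAM primer extension before capillary electrophoresis.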

The source made the active and inactive calls. Rule for the calls: active = hit-call score of the fitted dose curve at least 0.9, where 1 is the maximum; inactive = score below 0.9.

Chain of Retinoic acid receptor alpha (Homo sapiens) (P10276 whole entry, looked up): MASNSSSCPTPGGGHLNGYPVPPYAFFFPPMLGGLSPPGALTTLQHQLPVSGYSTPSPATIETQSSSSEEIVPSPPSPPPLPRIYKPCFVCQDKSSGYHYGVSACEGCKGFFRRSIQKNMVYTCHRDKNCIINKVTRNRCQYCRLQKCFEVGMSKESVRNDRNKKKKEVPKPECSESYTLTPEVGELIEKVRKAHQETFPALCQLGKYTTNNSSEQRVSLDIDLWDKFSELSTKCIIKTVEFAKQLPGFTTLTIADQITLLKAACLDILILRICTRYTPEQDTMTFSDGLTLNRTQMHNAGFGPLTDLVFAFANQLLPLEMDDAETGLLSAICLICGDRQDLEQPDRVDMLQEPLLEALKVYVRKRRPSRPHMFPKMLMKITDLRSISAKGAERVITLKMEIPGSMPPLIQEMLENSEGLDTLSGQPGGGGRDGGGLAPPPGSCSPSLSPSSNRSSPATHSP
Chain of Aryl hydrocarbon receptor (Homo sapiens) (P35869 whole entry, looked up): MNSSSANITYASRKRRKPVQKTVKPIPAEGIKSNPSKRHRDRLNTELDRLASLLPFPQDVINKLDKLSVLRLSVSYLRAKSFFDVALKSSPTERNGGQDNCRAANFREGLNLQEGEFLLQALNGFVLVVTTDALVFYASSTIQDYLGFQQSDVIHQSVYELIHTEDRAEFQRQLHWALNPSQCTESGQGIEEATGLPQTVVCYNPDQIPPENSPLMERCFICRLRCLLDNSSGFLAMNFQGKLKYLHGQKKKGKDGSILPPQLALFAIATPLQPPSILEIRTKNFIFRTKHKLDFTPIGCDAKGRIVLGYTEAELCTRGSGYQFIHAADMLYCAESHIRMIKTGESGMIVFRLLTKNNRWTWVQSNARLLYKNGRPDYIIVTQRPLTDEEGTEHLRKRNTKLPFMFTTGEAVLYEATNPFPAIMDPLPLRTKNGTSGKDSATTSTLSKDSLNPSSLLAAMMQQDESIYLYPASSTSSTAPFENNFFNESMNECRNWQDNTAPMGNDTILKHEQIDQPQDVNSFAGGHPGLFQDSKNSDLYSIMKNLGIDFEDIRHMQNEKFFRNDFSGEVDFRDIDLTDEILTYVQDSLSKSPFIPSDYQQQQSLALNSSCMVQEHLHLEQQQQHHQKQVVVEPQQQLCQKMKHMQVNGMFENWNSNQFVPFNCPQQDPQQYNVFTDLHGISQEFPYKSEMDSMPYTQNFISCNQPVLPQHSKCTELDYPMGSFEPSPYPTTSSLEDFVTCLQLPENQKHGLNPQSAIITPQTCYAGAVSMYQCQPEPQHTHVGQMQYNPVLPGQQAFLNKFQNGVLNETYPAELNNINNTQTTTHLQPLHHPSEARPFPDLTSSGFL
Chain of Transcription factor E2F1 (Homo sapiens) (Q01094 whole entry, looked up): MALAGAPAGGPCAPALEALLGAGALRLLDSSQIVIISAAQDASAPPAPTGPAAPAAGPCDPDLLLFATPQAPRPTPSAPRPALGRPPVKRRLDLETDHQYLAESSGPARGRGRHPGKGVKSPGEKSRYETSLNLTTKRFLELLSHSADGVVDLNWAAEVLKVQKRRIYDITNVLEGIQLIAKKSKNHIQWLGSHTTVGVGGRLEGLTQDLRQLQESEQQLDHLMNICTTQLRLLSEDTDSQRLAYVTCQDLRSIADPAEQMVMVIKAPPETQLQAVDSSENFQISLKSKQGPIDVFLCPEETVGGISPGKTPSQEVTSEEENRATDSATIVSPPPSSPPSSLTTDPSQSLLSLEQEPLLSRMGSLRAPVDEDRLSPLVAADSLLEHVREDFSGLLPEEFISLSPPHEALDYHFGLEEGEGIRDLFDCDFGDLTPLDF
Chain of CCAAT/enhancer-binding protein beta (Homo sapiens) (P17676 whole entry, looked up, the tested form may be a part): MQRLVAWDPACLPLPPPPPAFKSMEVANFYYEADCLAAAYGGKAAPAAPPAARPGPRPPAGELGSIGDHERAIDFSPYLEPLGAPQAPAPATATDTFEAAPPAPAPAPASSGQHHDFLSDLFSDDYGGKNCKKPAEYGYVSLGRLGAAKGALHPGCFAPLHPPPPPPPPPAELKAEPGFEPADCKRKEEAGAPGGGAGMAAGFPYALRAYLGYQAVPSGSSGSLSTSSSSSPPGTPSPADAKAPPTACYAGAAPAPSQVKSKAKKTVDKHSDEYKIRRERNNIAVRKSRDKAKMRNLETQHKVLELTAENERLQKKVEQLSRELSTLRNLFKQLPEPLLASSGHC

Regarding `O=NN(c1ccccc1)c1ccccc1`, the outcome in experiment [1], in [3], in [4], in experiment [5], in experiment [6] and in experiment [7] was inactive. Further, the molecule was classed as inactive in [8], in [9], in experiment [10], in [11], in [12] and in experiment [13]. Besides, the molecule was called inactive in experiment [14], in experiment [16], in experiment [17], in [18] and in experiment [19]. The AC50 in experiment [2] is 0.0668 µM (active); in experiment [15], 118 µM (active).

As to `Cc1cc(O)ccc1Cl`, the outcome in experiment [1], in experiment [2], in [3], in experiment [4], in experiment [5] and in experiment [6] was inactive. In addition, the molecule was called inactive in experiment [7], in experiment [8], in experiment [9], in experiment [10], in [11] and in [12]. The call in experiment [13], in [14], in experiment [15], in experiment [16], in experiment [18] and in [19] was inactive.

Turning to `O=C(O)C(F)(F)C(F)(F)C(F)(F)C(F)(F)C(F)(F)F`, the molecule was classed as inactive in experiment [1], in experiment [2], in [3], in experiment [4], in experiment [5] and in experiment [6]. Also, the molecule was classed as inactive in [7], in experiment [8], in experiment [9], in [10], in experiment [11] and in [12]. For the same molecule, the molecule was classed as inactive in experiment [13], in [14], in [15], in [16], in experiment [17] and in experiment [18]. Moreover, in experiment [19], the molecule was called inactive.

For the molecule `CCOCCOC(C)=O`, the call in [1], in experiment [2], in experiment [3], in experiment [4], in [5] and in experiment [6] was inactive. Besides, the call in experiment [7], in experiment [8], in experiment [9], in [10], in experiment [11] and in experiment [12] was inactive. The call in experiment [13], in experiment [14], in experiment [15], in [16], in [17] and in [18] was inactive. Moreover, the call in experiment [19] was inactive.

As for `CC(C)C(=O)OCC(C)(C)C(OC(=O)C(C)C)C(C)C` (configuration not stated), the molecule was classed as inactive in experiment [1], in experiment [2], in experiment [3], in [4], in experiment [5] and in experiment [6]. The call in [7], in [8], in [9], in experiment [10], in [11] and in [12] was inactive. The result in [13], in experiment [15], in experiment [16], in [17], in experiment [18] and in experiment [19] was inactive. Further, in experiment [14], the AC50 was 69 µM (active).

Consider `CCCCCCCCCC[N+](C)(C)CCCCCCCCCC`, for which the AC50 is 5.55 µM (active) in [1]; 41.2 µM (active) in experiment [2]; 3.61 µM (active) in [3]; 15.6 µM (active) in [4]; 3.25 µM (active) in experiment [7]; 3.13 µM (active) in experiment [8]. Also, the AC50 was 179 µM (active) in experiment [12], 6.09 µM (active) in experiment [13], 192 µM (active) in experiment [15] and 100 µM (active) in [16]. The molecule was called inactive in experiment [5], in [6], in [9], in experiment [10], in [11] and in [14]. Moreover, the result in [18] and in experiment [19] was inactive.

The values above are taken from PubChem BioAssay (EPA / NIEHS).
